Experimental findings from the supplement of paper PMC6555819 are described below.

For the experiment, the system named is PPARg:RXRa (NR concentration 180 nM, RXRa partner concentration 90 nM). The experiment is described as follows: PBM binding z-score (relative to random genomic background probes); higher = stronger binding; sequences stand for … in GC…GCGATTGACAGCGTAGAATGAAGG
In a few lines:
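Binding buffer was PBS pH 7.4 with 2% milk, 0.02% Triton X-100, 1 mM DTT, 0.2 mg/mL BSA and 0.4 mg/ml salmon testes DNA. In it, ligand-free nuclear receptor dimers were incubated 1 h on custom Agilent 4×180K protein-binding microarrays carrying double-stranded probes. Antibodies against each partner (one per run) detected binding, and z-scores were calculated against random background probes after regression normalization of scanned fluorescence.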
In turn, TCTCGGAGGACACGAAGGTCAGAGCTTTCCAGAG registered a PBM binding z-score of 0.444.

Take GCGACTGGGGCAATGCAGGTTACCATAAGGTTGG: the PBM binding z-score is 1.65.

Consider TCTAGTTGGTCAAAGGTCACACATTCGAAATGCG, for which the PBM binding z-score is 11.5.

CCGTCTGGGGCAGAAAGGTTACCATACCATCCGG: the PBM binding z-score was 0.9.

GCTTACGGGTCAAAGGTTGTAGCATGAATAGAAT showed a PBM binding z-score of 9.83.

GCTAGTTGGTCAGTAAAAGGTTACACACCGGTCG registered a PBM binding z-score of 0.972.

With ATCGAAAGGTCGACGAGCTGAGTATACACCGTTT, the PBM binding z-score was determined as 2.33.

Sequence ACGATTAGTTGACTTAGGGCAACCGATACGACGC showed a PBM binding z-score of 0.855.

For TCTATTAGTTGACGGGCAACCGACGAGTCCGTTT, the PBM binding z-score worked out at 0.00282.

On to CAAACTAGGTCAGGGTCAAAGTCGGTTTGTGCCA, for which the PBM binding z-score was found to be 9.

TCATATAGGTAATACAGGTGAAAGCCGGCATCTA gave a PBM binding z-score of 1.68.

TCTTGTAGATCAAGCAGGTAAAGAAAGCCTGAGT: the PBM binding z-score was -0.39.

For the sequence AGAATGAGCTTATACGTAGATCAGGGAAGAAAGT, the PBM binding z-score stood at 0.415.

TCTTGTCGATCAATAGAGGTTAAGAAAGTGCGCT: the PBM binding z-score was found to be 0.144.

On to TATATAGGGTCAAAGGCCAGAGTACGAATGTCGA, for which the PBM binding z-score amounted to 8.65.

The sequence CCTAGTTGGTCAGGGTCACACACGCTATAGGTAC gave a PBM binding z-score of 3.28.

Turning to TCGAGTAGGTTACCAATGGGGCAATCAGCTTTCT, the PBM binding z-score stood at 0.44.

Consider CGTCCAAGGTCAAAGTTCAGTGAAGAGATGACGG, for which the PBM binding z-score was found to be 9.06.

ATCTCTAGGTAACCAAGTTCAGTAAATGCCGAAC returned a PBM binding z-score of 0.842.

As to TCTATTAGTTGATCAGGGCAACCGAAACAGCGGA, the PBM binding z-score was 0.218.

For AGTCAATGTTCAGGACGAGGTAACGTAAAGCACG, the PBM binding z-score was found to be 0.531.

ACTAGTTTGTCAGCTGAGGTCACACACAATTCGG yielded a PBM binding z-score of 1.49.
